The target in experiment [1] is Albumin (Bos taurus) (UniProt P02769). Kind of experiment: compounds binding labelled BSA control protein – biochemical, small-molecule microarray, Alexa647 label, 635/667 nm fluorescence, artefact control for SMM control protein annotation, profiling panel (AID 1118).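 Note: score merges 667 nm emission intensity and signal-to-noise per printed compound spot.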 Particulars: BSA-A647 binding, fluorescence 635 nm, higher = more signal.
A short description of experiment [2]: probe aXIP binding to arrayed compounds – biochemical, NeuroSMM set, 635/667 nm fluorescence, primary screen (AID 1119).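 Note: probe is the protein aXip251-270 applied at 1 µg/mL to compound-printed slides; binding of probe to printed compounds measured as 667 nm fluorescence plus signal to noise.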 The following applies: small-molecule microarray, higher = more signal, called active from +8 up or from −8 down.
Experiment [3] can be described thus: probe aNOTCH3 binding on compound microarray – biochemical, small-molecule microarray, 635/667 nm fluorescence, primary screen (AID 1120).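 Note: probe is a biotin-tagged antibody raised against NOTCH3 rather than NOTCH3 protein; score merges spot fluorescence near 667 nm with spot signal to noise.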 The following applies: higher = more signal.
A short description of experiment [4]: probe aNOTCH2 binding on compound microarray – biochemical, small-molecule microarray, 635/667 nm fluorescence, primary screen (AID 1121).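 Note: score merges feature fluorescence read at 667 nm with its signal to noise.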 Particulars: higher = more signal.
Experiment [5] concerns the target Carbonic anhydrase 2 (Homo sapiens) (UniProt P00918). Kind of experiment: compounds binding carbonic anhydrase 2 – biochemical, small-molecule microarray, Alexa647-labelled CAII, profiling panel (AID 1122). The following applies: CAII-A647 binding fluorescence, higher = more signal.
The nature of experiment [6]: COS7 lysate on small-molecule microarray, probe aHis, 635 nm (AID 1123).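 Note: z-score combines 667nm fluorescence intensity with signal-to-noise per printed compound spot.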 The following applies: COS7 cell lysate, fluorescence, higher = more signal.
The nature of experiment [7]: probe aLAP1 signal on lysate-treated microarray – cell lysate, small-molecule microarray, COS7 lysate, primary screen (AID 1124).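 Note: lysate comes from COS7 cells expressing LAP1 and is applied at 0.3 µg/mL; score merges spot fluorescence near 667 nm with signal-to-noise over triplicate slides.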 The following applies: probe aLAP1, fluorescence, higher = more signal.
Experiment [8] concerns Sam68 (KHDRBS1). Kind of experiment: compounds binding KHDRBS1 protein – biochemical, small-molecule microarray, 635 nm fluorescence, primary screen (AID 1125).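 Note: score merges 667 nm channel intensity with signal to noise over triplicate slides.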 Particulars: higher = more signal.
In experiment [9] the test system is Chordin-like protein 2 (CHRDL2). Kind of experiment: compounds binding chordin-like 2 – biochemical, small-molecule microarray, 635 nm fluorescence, primary screen (AID 1126).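 Note: printed compound slides probed with Chrdl2 protein at 4 µg/mL for 1 h at 4 C; score merges 667 nm emission intensity with signal to noise over three replicate slides.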 The following applies: fluorescence 635 nm, higher = more signal.
In experiment [10] the target is Concanavalin-A (Canavalia ensiformis) (UniProt P02866). Kind of experiment: compounds binding concanavalin A lectin – biochemical, small-molecule microarray, Alexa647 label, 635 nm, artefact control for SMM control protein annotation, primary screen (AID 1127).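 Note: z combines 667 nm emission intensity with signal-to-noise across three replicate slides.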 The following applies: ConA-A647 binding fluorescence, higher = more signal.
Chain of Concanavalin-A (Canavalia ensiformis) (P02866 whole entry, looked up): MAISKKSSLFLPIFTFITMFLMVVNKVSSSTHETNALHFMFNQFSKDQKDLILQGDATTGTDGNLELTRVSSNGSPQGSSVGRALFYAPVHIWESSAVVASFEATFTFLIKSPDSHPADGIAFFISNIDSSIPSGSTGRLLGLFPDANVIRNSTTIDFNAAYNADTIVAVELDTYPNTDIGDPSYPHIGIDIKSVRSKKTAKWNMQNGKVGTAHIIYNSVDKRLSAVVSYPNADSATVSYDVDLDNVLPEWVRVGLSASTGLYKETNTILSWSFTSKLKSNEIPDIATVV
Experiment [11] can be described thus: compounds binding Alexa647 anti-His antibody – biochemical, small-molecule microarray, 635 nm fluorescence, artefact control for SMM control protein annotation, primary screen (AID 1128).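 Note: score merges feature fluorescence with signal-to-noise for each printed compound spot.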 The following applies: higher = more signal.
In experiment [12] the test system is Human papillomavirus type 1a E7 protein (residues 1-88). Kind of experiment: HPV1a E7 small-molecule binders, primary screen, biochemical, small-molecule microarray, residues 1-88, 635 nm (AID 1129). Particulars: small-molecule microarray binding, fluorescence 635 nm; higher = more signal.
Experiment [13] addresses Focal adhesion kinase 1 (Homo sapiens) (UniProt Q05397). Kind of experiment: PTK2 protein binding on printed compound slides – biochemical, small-molecule microarray, 635/667 nm fluorescence, BSA, DTT, primary screen (AID 1130).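 Note: composite of spot emission at 667 nm and signal to noise over triplicate slides.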 The following applies: 635 nm fluorescence, higher = more signal.
Experiment [14] concerns Fibrinogen (Alexa647-labelled). Kind of experiment: Alexa647-fibrinogen binding to printed small molecules – biochemical, small-molecule microarray, 635/667 nm fluorescence, artefact control for SMM control-protein annotation, profiling panel (AID 1131).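 Note: z-score merges 667 nm fluorescence with per-spot signal-to-noise over triplicate slides.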 The following applies: fibrinogen-A647 binding fluorescence, higher = more signal.
Experiment [15] has as its target Follistatin (Homo sapiens) (UniProt P19883). Kind of experiment: FST protein binding to printed compounds – biochemical, small-molecule microarray, 635/667 nm fluorescence, primary screen (AID 1132). The following applies: 635 nm fluorescence, higher = more signal.
Experiment [16] has as its target Fibroblast growth factor 2 (Homo sapiens) (UniProt P09038). Kind of experiment: basic fibroblast growth factor binding to printed compounds – biochemical, small-molecule microarray, 635/667 nm fluorescence, primary screen (AID 1133). The following applies: FGF2, fluorescence 635/667, higher = more signal.
Experiment [17] is described as follows: JC-1 mitochondrial potential readout, lung cancer cells – cell-based, A549, JC-1 fluorescence, basal, 24 h, 100 nL, profiling panel (AID 1138).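 Note: A549 lung adenocarcinoma cells under basal conditions with no added stimulus; test concentration not given here.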 The following applies: higher = more signal.
Experiment [18] deals with Lefty1. Kind of experiment: Lefty1 protein binding to printed compounds – biochemical, small-molecule microarray, 635/667 nm fluorescence, primary screen (AID 1139). Particulars: fluorescence 635/667, higher = more signal.
The subject of experiment [19] is wheat germ agglutinin (Triticum aestivum), Alexa647-labelled. Kind of experiment: Alexa647-WGA lectin binding to printed small molecules – biochemical, small-molecule microarray, 635/667 nm fluorescence, artefact control for SMM control-protein annotation, profiling panel (AID 1140).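 Note: score merges 667 nm feature emission with signal to noise over triplicate slides.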 The following applies: WGA-A647 binding, 635 nm fluorescence, higher = more signal.

Experiment [20] has as its target Luciferin 4-monooxygenase (Photinus pyralis) (UniProt P08659). Kind of experiment: inhibition of purified Photinus pyralis luciferase – biochemical, luminescence, purified enzyme, 2006 set, primary screen (AID 1141).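 Note: cell-free assay with purified firefly luciferase at 100 ng per well in PBS; test concentration not given here.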 Particulars: purified firefly luciferase, SteadyGlo luminescence, 30 min; higher = more signal, called active from +8 up or from −8 down.

Calls of active or inactive are those of the source.

Experimental findings from PubChem BioAssay are described below.

Chain of Focal adhesion kinase 1 (Homo sapiens) (Q05397 whole entry, looked up): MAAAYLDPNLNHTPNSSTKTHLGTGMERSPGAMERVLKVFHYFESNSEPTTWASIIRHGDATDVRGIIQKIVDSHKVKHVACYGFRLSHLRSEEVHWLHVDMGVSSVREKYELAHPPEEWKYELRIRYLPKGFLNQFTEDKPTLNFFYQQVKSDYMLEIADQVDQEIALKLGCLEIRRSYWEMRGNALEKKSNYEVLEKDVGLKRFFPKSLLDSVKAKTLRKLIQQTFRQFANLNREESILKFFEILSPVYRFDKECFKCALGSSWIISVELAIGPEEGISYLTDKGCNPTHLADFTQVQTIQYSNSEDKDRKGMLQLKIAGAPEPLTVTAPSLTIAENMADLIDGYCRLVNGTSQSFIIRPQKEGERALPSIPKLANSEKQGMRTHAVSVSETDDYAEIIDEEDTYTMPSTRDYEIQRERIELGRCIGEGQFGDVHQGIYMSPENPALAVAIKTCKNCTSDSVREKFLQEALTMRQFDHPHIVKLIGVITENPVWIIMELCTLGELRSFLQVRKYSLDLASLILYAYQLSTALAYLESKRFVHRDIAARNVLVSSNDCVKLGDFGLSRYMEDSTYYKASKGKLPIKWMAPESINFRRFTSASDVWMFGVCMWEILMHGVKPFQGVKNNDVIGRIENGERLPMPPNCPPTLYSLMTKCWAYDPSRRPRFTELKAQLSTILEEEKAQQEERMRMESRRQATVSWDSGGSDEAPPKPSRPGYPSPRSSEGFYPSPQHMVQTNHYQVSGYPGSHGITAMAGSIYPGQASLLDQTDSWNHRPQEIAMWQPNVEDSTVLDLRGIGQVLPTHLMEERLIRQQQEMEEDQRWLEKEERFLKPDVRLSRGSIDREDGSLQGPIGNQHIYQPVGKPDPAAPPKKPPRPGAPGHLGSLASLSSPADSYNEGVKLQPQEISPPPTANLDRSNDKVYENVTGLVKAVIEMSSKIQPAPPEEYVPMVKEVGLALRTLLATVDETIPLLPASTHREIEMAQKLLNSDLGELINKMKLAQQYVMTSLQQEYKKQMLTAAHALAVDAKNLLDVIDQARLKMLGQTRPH
Chain of Follistatin (Homo sapiens) (P19883 whole entry, looked up): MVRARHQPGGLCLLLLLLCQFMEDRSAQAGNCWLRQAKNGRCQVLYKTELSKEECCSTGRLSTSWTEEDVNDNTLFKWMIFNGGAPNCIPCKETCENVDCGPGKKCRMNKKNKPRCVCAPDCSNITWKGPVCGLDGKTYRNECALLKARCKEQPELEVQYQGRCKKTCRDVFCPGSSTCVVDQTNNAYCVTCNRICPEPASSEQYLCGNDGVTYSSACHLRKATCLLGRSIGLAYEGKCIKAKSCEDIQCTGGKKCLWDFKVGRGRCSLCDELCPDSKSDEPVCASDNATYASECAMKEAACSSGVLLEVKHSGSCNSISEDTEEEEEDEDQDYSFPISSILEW
Chain of Fibroblast growth factor 2 (Homo sapiens) (P09038 whole entry, looked up): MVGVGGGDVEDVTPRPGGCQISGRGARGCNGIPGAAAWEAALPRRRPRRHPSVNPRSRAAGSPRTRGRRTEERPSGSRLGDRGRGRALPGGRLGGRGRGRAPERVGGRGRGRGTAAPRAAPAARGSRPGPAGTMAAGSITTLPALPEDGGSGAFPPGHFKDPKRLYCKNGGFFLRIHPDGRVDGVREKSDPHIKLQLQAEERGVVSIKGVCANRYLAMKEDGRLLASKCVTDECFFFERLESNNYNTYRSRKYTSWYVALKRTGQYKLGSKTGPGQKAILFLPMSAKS
Chain of Luciferin 4-monooxygenase (Photinus pyralis) (P08659 whole entry, looked up): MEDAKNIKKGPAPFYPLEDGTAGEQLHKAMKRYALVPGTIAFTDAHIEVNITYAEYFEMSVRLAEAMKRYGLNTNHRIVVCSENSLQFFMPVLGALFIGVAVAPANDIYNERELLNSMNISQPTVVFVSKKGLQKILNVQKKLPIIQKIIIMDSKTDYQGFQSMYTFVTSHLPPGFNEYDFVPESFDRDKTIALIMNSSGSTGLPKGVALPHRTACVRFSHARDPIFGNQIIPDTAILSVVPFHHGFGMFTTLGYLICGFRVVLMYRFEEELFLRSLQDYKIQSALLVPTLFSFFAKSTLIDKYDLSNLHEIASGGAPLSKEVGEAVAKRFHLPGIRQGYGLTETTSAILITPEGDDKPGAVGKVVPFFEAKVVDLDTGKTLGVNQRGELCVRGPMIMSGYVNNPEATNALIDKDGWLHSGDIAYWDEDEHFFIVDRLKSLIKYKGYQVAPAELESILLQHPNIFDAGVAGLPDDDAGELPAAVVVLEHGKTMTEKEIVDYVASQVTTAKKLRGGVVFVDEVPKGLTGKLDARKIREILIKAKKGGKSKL
Chain of Albumin (Bos taurus) (P02769 whole entry, looked up): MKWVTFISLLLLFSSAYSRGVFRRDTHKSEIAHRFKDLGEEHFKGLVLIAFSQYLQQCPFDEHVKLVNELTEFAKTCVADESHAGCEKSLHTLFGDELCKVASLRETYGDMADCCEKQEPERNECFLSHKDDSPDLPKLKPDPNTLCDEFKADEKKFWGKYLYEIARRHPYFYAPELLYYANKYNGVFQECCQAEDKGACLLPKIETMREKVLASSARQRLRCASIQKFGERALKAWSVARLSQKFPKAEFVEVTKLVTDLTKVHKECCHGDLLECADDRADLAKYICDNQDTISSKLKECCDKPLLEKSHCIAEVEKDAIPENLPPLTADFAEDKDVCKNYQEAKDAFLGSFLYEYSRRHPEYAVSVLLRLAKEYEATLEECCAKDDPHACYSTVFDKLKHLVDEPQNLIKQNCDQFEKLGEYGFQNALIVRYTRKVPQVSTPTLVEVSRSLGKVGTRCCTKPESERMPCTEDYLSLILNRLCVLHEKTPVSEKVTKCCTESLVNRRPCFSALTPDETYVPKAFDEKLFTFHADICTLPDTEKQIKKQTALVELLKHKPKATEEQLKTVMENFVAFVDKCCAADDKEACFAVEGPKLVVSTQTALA

As for `CCCC[C@@H]1C[C@H]1[C@@H](NC(=O)c1ccccc1)c1ccc(C(F)(F)F)cc1`, the composite z-score is -0.0844 in experiment [1]; 0.0562 in [3]; -0.0698 in experiment [4]; 0.009 in experiment [5]; -0.511 in [6]; -0.134 in experiment [7]. Also, the composite z-score in experiment [8] is -1.5; in experiment [9] it was -1.15; in [10] it was -0.917; in experiment [11] it was 0.581; in [12] it was -0.551; in [13] it was -0.0796. In addition, the composite z-score in experiment [14] is -2.43; in experiment [15] it was -1; in experiment [16], -1.19; in experiment [18], -0.549; in [19], -0.331. In addition, the composite Z-score in experiment [2] was -0.157 (inactive). Moreover, the z-score in experiment [17] is -0.0527; in [20] it was 0.286 (inactive).

As for `Cc1ccc(S[C@]2(C(=O)NCCCN(C)C)CC(=O)N(C3CCCCC3)[C@@H]2c2ccc(CO)cc2)cc1`, the composite z-score was 0.156 in experiment [1]; -0.182 in experiment [3]; -0.0761 in experiment [4]; 0.228 in experiment [5]; -0.111 in [6]; -0.183 in [7]. For the same molecule, the composite z-score in experiment [8] was -1.01; in experiment [9] it was -1.18; in experiment [10] it was -0.957; in [11] it was -0.693; in [12], -0.612; in experiment [13], 0.116. Also, the composite z-score in experiment [14] was -1.43; in [15], -0.24; in experiment [16], -0.852; in experiment [18], -0.562; in experiment [19], 0.165. Besides, the composite Z-score in experiment [2] was 0.0469 (inactive). Moreover, the z-score in experiment [17] is 1.28; in experiment [20], 0.437 (inactive).

`CC(C)[Si](C#CCCCC#N)(O[C@H](c1ccccc1)c1cn([C@H](CO)Cc2ccccc2)nn1)C(C)C`: the composite z-score was 0.992 in experiment [1]; -0.15 in [3]; -0.161 in experiment [4]; 0.456 in experiment [5]; 0.605 in experiment [6]; 0.936 in experiment [7]. Further, the composite z-score is 1.11 in experiment [8]; -0.006 in experiment [9]; 1.16 in experiment [10]; -0.135 in experiment [11]; 1.12 in experiment [12]; 0.26 in experiment [13]. Besides, the composite z-score was 0.975 in experiment [14]; 1.14 in experiment [15]; 0.812 in experiment [16]; 0.385 in experiment [18]; 0.231 in experiment [19]. Also, in experiment [2], the composite Z-score was 0.727 (inactive). In addition, the figures for the z-score in [17] and in experiment [20] were 0.162 and -0.175 (inactive), respectively.

For `COC(=O)CCCCCCC(=O)Nc1ccc(NC(=O)CCCC[P+](c2ccccc2)(c2ccccc2)c2ccccc2)cc1`, the composite z-score was -0.637 in experiment [1]; 0.116 in experiment [3]; -0.134 in experiment [4]; -0.281 in experiment [5]; -0.478 in experiment [6]; 0.116 in experiment [7]. Besides, the composite z-score was 0.559 in experiment [8]; 1.26 in experiment [9]; 0.0666 in experiment [10]; 0.703 in [11]; 0.289 in experiment [12]; -0.507 in experiment [13]. In addition, the composite z-score in [14] is -0.722; in [15], 1.01; in experiment [16], 0.626; in experiment [18], 1.23; in experiment [19], 0.0334. The composite Z-score in [2] is 0.0895 (inactive). Also, the z-score in [17] was 0.679; in experiment [20] it was 1.3 (inactive).

For `C=CCC(OC(C)=O)[C@@H]1[C@@H](N(Cc2cccc3ccccc23)C(=O)Cc2ccc(OC)cc2)c2cc(OCCCO)ccc2N1C(=O)c1ccc2ccccc2n1` (stereo not given in full), the composite z-score in experiment [1] was 0.249; in experiment [3] it was 0.0224; in experiment [4] it was -0.0515; in [5], 0.189; in experiment [6], 0.979; in experiment [7] it was 0.449. Further, the composite z-score was 0.404 in experiment [8]; 0.173 in [9]; -0.212 in [10]; -0.115 in experiment [11]; -0.0569 in [12]; 0.833 in [13]. Moreover, the composite z-score in experiment [14] was 0.733; in experiment [15] it was 0.822; in experiment [16], 0.0677; in [18], -0.0766; in experiment [19], 0.174. For the same molecule, the composite Z-score in experiment [2] is 0.397 (inactive). For the same molecule, the z-score is 0.343 in experiment [17] and 0.565 (inactive) in [20].
